TRb-SRC2 inh = TRbeta-SRC2 interaction inhibition; P10828; Potency, µM (doses to about 106 µM), for the others: at the top dose activity change, negative = inhibition, usual class: inhibitors; AID 1469; TRbeta-SRC2 peptide binding, fluorescence polarization; receptor liganded with 1 µM T3; actives 0.065% (n = 280,000);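 note: potency is the fitted concentration of half-maximal effect; plate controls were bound peptide for no effect and peptide without receptor for full effect; nearly all actives have a fitted effect of over 50% in size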
Target sequence (P10828 whole entry, looked up): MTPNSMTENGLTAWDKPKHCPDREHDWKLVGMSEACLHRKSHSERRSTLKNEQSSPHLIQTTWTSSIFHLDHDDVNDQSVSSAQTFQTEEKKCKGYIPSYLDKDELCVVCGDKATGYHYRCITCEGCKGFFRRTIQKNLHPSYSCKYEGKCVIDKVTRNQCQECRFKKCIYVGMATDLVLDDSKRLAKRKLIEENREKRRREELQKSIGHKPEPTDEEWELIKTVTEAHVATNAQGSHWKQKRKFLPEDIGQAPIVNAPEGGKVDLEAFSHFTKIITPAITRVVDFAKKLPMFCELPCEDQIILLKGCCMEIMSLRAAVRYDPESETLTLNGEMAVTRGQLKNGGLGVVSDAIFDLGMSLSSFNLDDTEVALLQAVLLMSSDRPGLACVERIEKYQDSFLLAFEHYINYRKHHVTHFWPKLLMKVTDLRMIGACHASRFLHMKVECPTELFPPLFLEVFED
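A fluorescence polarization screen tested compounds at multiple concentrations against complex formation between 0.6 uM TRb ligand-binding domain and 20 nM Texas Red SRC2 peptide, with 1 uM T3 present; readout after 5 hr.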
Coupling enz = inhibits coupling enzyme system, counter-screen for aldolase hits; coupling enzyme system counterscreen, AmpLite Red fluorescence; activity change, negative = inhibition, % at 58.2 µM, hits read low; actives 0.67% (n = 290,000); in the data active = activity change below about -30%; note: % is set by controls: 0 for no effect and ±100 for the full control effect
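Counterscreen of the coupled detection system alone, without aldolase: glyceraldehyde-3-phosphate coupling enzymes plus AmpLite Red readout. Compounds at 57.5 uM final, 10 min RT preincubation, 20 min RT reaction, fluorescence 525/598 nm.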
HTT ATP protect = protects HTT-Q103 PC12 cells, measured by ATP | actives 0.14% (n = 230,000) | Potency, µM (highest dose often 56.4 µM), for the others: cytoprotection (ATP increase), most hits filed as activators | PC12 HTT-Q103 induced, cytoprotection, ATP luminescence, 40 h | AID 1471; note: potency is the fitted concentration of half-maximal effect; % of control where 0% means no effect; nearly all actives have a fitted effect of over 45% in size
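Cells were plated at 1500 per well in phenol red-free DMEM with 5% equine and 5% calf serum. Tebufenozide (100 nM final) and compounds were added, then ATPlite reagent, and luminescence was read.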
KDM4E inh = JMJD2E (human) inhibition. JMJD2E catalytic domain, FDH-coupled NADH fluorescence (FDH is formaldehyde dehydrogenase). AID 2147. Potency, µM (series often up to 57.1 µM), inactives show at the highest dose activity change, negative = inhibition, actives largely listed as inhibitors. actives 1.6% (n = 230,000). B2RXH2; active = well fitted inhibition curve with a large enough effect, not every such curve was filed as active; inconclusive = small, poorly fitted or top-dose-only effect, or another doubt; inactive = no such curve, though single readings can be large or run the other way;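 note: potency is the fitted concentration of half-maximal effect; 0% = wells with enzyme and -100% = buffer wells without enzyme; nearly all actives have a fitted effect of over 50% in size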
TR SRC2 fluor cs = counter-screen for TRb-SRC2 inhibitors: fluorescence interference | AID 1479 | actives 0.29% (n = 280,000) | Potency, µM (doses to about 106 µM), for the others: at the top dose fluorescence change, negative = quenching | TRb/SRC2 Texas Red total fluorescence interference; active = well fitted curve in either direction with a large enough effect; inconclusive = small, poorly fitted or top-dose-only effect; note: potency is the fitted concentration of half-maximal effect; % is set by controls: 0 for no effect and ±100 for the full control effect
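Human TRβ ligand-binding domain (0.6 uM) and Texas Red SRC2 peptide (20 nM) in Tris buffer with 1 uM T3 and 5% DMSO were incubated with pinned compound for 5 hr at ambient temperature. Total fluorescence was computed as S + 2P (555/632 nm).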
HTT aggregate = reduces HttQ103-GFP aggregates in PC12 cells. PC12 HttQ103-GFP aggregates, Acumen cytometry, 40 h. Potency, µM (titrated, usually from 46.1 µM), for inactives: at the top dose activity change, negative = inhibition, hits mostly inhibitors. actives 1.1% (n = 220,000). AID 1688; note: potency is the fitted concentration of half-maximal effect; % is set by controls: 0 for no effect and ±100 for the full control effect; nearly all actives have a fitted effect of over 60% in size
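Ecdysone-promoter PC12 model expressing HTT exon 1 Q103 fused to GFP, induced by tebufenozide at 100 nM final. Compounds titrated; aggregates sized 1–25 µm scored on a 488 nm laser cytometer.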
* = called active by the depositor; ? = inconclusive; . = no result shown; [ ] = dose if it differs, or a comment. In the library only some 2% were active in any assay of this set; here they are far more common. Unless noted, calls come from the whole dose curve; as a rule, active = well fitted curve in the direction sought with a large enough effect; inconclusive = small, poorly fitted or top-dose-only effect, or another doubt; inactive = no such curve, though single readings can be large; an effect the other way counts as inactive or inconclusive.

SMILES | TRb-SRC2 inh | Coupling enz | HTT ATP protect | KDM4E inh | TR SRC2 fluor cs | HTT aggregate
CNC[C@H](O)c1ccc(O)c(O)c1 | 1% | -34* | -59% | 16µM* | 1% | 5%
O=C(O)C1CCCN1S(=O)(=O)c1cccc2cccnc12 (centres undefined) | . | . | 1% | . | . | .
NS(=O)(=O)c1ccc(CCNc2ncnc3sccc23)cc1 | -4% | 1 | -2% | -3% | 0% | ?
COc1ccc(-c2nc(NC(=O)CSc3nnc4ccccn34)ns2)cc1 | 2% | 0 | -13% | ? | 1% | ?
CC(C)[C@H](NC(=O)CNC(=O)OC(C)(C)C)C(=O)N[C@H](C=O)C(C)C | -22% | . | 27% | . | -1% | .
Cc1ccc(CNc2ncnc(N)c2[N+](=O)[O-])cc1 | 9% | 0 | 6% | 17% | 0% | 4.5µM*
Cn1cc(CN(C(=O)Nc2ccccc2)C2CCCCC2)c2ccccc21 | -4% | . | . | . | -1% | .
COc1ccc(Cn2c(SCc3ccc(C)cc3)nc3cc(OC)c(OC)cc3c2=N)cc1Cl | 0% | -7 | -95%[10 µM] | -10% | -4% | ?
Cc1cc(C(=O)CSc2nc3ccc(Cl)cc3[nH]2)c(C)n1C | -5% | -4 | 12%[10 µM] | -17% | 0% | 15%
COc1cc([C@@H]2c3cc4c(cc3[C@@H](O[C@@H]3O[C@H]5CO[C@@H](C)O[C@@H]5[C@@H](O)[C@H]3O)[C@@H]3COC(=O)[C@@H]23)OCO4)cc(OC)c1O | -4% | -49* | -33% | 1% | -1% | .
CCOc1ccc(-c2ccc(/C=C3/C(=N)N4C(C)=CSC4=NC3=O)o2)c([N+](=O)[O-])c1 | ? | 9 | 23%[10 µM] | 8% | 79µM*[quencher] | -18%
CC1CN(Cc2c(O)ccc3c(=O)c(-c4ccccc4)coc23)CC(C)O1 (centres undefined) | -6% | 3 | -28%[10 µM] | 2% | -3% | -28%[9.22 µM]
O=[N+]([O-])c1ccc(O)c(/C=N/Nc2nn[nH]n2)c1 | 3% | -5 | . | 14µM* | -6% | 0%
COc1ccc(C(=O)c2ccc(O)cc2)c(O)c1O | -6% | -10 | . | 16µM* | -6% | .
CCc1cccc2c1NC1(CCCC1)CC2C (centres undefined) | 28µM* | -4 | 16%[10 µM] | ? | ? | -9%[9.22 µM]
COc1cc(-c2cc(=O)c3c(O)c(OC)c(OC)c(O)c3o2)ccc1O | -2% | -5 | -9%[10 µM] | 20µM* | -11% | 3%[9.22 µM]
O=C(COc1ccccc1)NNc1c2ccccc2nc2ccccc12 | 3% | -6 | -72%[10 µM] | 3% | -2% | -1%
CCOc1ccc(-c2c(C)nn3c(C)c(C(=O)NCc4ccc(Cl)cc4)cnc23)cc1OCC | -11% | . | . | . | 251µM*[quencher] | .
CN1C(=O)/C(=C2\SC(=S)N(C(CCC(=O)O)C(=O)O)C2=O)c2ccccc21 (centres undefined) | -9% | -22 | 19%[10 µM] | 13µM* | -1% | -17%
O=C(O)c1cccc(-n2cccc2/C=C\[N+](=O)[O-])c1 | -1% | 0 | 6%[10 µM] | 14µM* | -1% | 6%[9.22 µM]
Cc1c(C)[n+](=O)c2c(n1[O-])C(Br)CCC2Br (centres undefined) | -7% | 1 | 0%[10 µM] | -22% | -2% | 13%[9.22 µM]
CCc1ccccc1NC(=O)C1CCN(C(=O)N2CCOc3ccccc32)CC1 | . | -1 | . | . | . | .
O=C(c1ccccc1O)N1CCOCC1 | 0% | 0 | -10%[10 µM] | 4% | -1% | 1%[9.22 µM]
CCc1nn(CC(=O)NCCc2ccc(Cl)cc2)c(=O)c2cc3ccccc3n12 | 8% | . | . | . | -5% | .
Brc1ccc([C@H]2CN3CCSC3=N2)cc1 | 3% | . | -1%[1.9 µM] | 11µM* | 0% | .
SMILES | TRb-SRC2 inh | Coupling enz | HTT ATP protect | KDM4E inh | TR SRC2 fluor cs | HTT aggregate
Clc1cccc(N/N=C/c2ccc(N3CCOCC3)s2)c1 | 7% | -4 | 33%[10 µM] | 11µM* | -49% | 5%
Cc1nnsc1C(=O)N/N=C/c1ccc2ccccc2c1O | 1% | 4 | -59%[10 µM] | 22µM* | -1% | .
CC(C)(C)c1ccc(Cn2nnc3c(=O)[nH]c(C4CCCN(C(=O)Cc5cccs5)C4)nc32)cc1 (centres undefined) | -5% | 4 | 23%[10 µM] | -2% | -1% | -18%
CCCCCCCCCC(=O)O | -3%[201 µM] | . | -19% | . | 0%[201 µM] | .
O=C1OC2(c3cc(Br)c(O)c(Br)c3Oc3c2cc(Br)c(O)c3Br)c2c(Cl)c(Cl)c(Cl)c(Cl)c21 | 2.5µM* | . | -79% | . | ? | .
O=c1c2ccccc2nc(/C=C/c2cccnc2)n1CCc1ccccc1 | -4% | -2 | -9%[10 µM] | 16µM* | -6% | -6%[9.22 µM]
NCC(=O)N[C@@H](CCCN=C(N)N)C(=O)NCC(=O)N[C@@H](CC(=O)O)C(=O)N[C@@H](CO)C(=O)N1CCC[C@H]1C(=O)O | 0% | -2 | . | . | -3% | .
O=C1CCCC2=C1C(c1cccs1)Nc1ccc3ncccc3c12 (centres undefined) | 4% | -4 | -52% | ? | 0% | 9%
COc1cccc(/C=N/NC(=O)C(C)n2nc(C)c([N+](=O)[O-])c2C)c1O (centres undefined) | 1% | 1 | -62%[10 µM] | 14µM* | -2% | 16µM*
Cc1ccc(S(=O)(=O)NC(=O)c2ccccc2)cc1C(C)C | 1% | 2 | 2.8µM* | -1% | 0% | ?
CCOc1ccc(NC(=O)N2CCC(CN3CCC(C)CC3)CC2)cc1 | -19% | . | . | . | 100µM*[quencher] | .
Cc1c(C(=O)Nc2nc(-c3ccc(F)cc3)ns2)oc2ccc(Br)cc12 | -4% | . | . | . | -2% | .
Cc1ncc(CO)c(/C=N/NC(=O)c2cc(O)c(O)c(O)c2)c1O | 9% | -14 | 13%[10 µM] | 13µM* | ? | 8%
COC(=O)c1cc(Nc2cc(C)c3c(O)cccc3n2)cc(C(=O)OC)c1 | -1% | 0 | -14%[10 µM] | -23% | -2% | 7%[9.22 µM]
CCOc1ccc(N2C(=O)Nc3ccccc3C2(O)C(=O)NCc2ccc(OC)cc2)cc1 (centres undefined) | -9% | 0 | 16%[10 µM] | -6% | 1% | 0.71µM*
CCOC(=O)CSC1=Nc2ccccc2C2=NC(CCC(=O)NCc3ccc(OC)cc3)C(=O)N12 (centres undefined) | -2% | . | . | . | 0% | .
CCC(O)OCCCOC (centres undefined) | -5%[201 µM] | . | . | . | -1%[201 µM] | .
COc1cccc(/C=N/Nc2nn3cnnc3c3ccccc23)c1O | 4% | -1 | -36% | 18µM* | -1% | ?
O=C(c1cccs1)c1no[n+]([O-])c1C(=O)c1cccs1 | -3% | -67* | -88% | ? | -1% | ?
CCc1ccc(S(=O)(=O)/N=C2\C=C(Nc3ccc(C(=O)O)cc3)C(=O)c3ccccc32)cc1 | . | -48* | . | . | . | .
C[C@@H]1C(=O)O[C@H]2C[C@@]34[C@H]5C[C@@H](C(C)(C)C)[C@]36[C@H](OC(=O)[C@H]6O)O[C@]4(C(=O)O5)[C@]21O | -2% | 3 | . | . | 1% | .
CCCOc1ccc(-c2nonc2NC(=O)c2cc(OC)c(OC)c(OC)c2)cc1OCCC | 1% | . | . | . | 5% | .
Cc1ccccc1S(=O)(=O)Cc1ccc(C(=O)NCc2ccccc2Cl)o1 | -1% | . | . | . | -1% | .
